Laboratory results: the supplement of paper PMC10849652
Of roughly 8,800 targets only a part is listed; those with a hit were picked by preference. About 0.5% of all pairs of compound and target were hits.

Compound: Cc1cn(-c2cc(NC(=O)c3ccc(C)c(Nc4nccc(-c5cccnc5)n4)c3)cc(C(F)(F)F)c2)cn1 [nilotinib]
Experiment: log2 fold change, soluble protein after heating vs DMSO (PISA); higher = thermal stabilisation; K562 lysate, 10 uM; active = over 0.2 and 3.5 SD of the protein, either way, in both replicates (recomputed)
How it was run: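 Quantification was by TMTpro 16plex LC-MS/MS with equalised channel sums, applied to the supernatant after 21,000xg for 90 min. Samples were crude K562 extract at 1 mg/mL protein in PBS pH 7.4 with 1 mM MgCl2, treated with 10 μM compound for 30 min, heated for 3 min across 48°C-58°C, pooled and brought to 0.5% NP-40 at 4°C. Values are log-two fold changes in thermal stability relative to solvent controls, from duplicates.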

Sequence of UniProt Q8WVV9 (Q8WVV9 whole entry, looked up): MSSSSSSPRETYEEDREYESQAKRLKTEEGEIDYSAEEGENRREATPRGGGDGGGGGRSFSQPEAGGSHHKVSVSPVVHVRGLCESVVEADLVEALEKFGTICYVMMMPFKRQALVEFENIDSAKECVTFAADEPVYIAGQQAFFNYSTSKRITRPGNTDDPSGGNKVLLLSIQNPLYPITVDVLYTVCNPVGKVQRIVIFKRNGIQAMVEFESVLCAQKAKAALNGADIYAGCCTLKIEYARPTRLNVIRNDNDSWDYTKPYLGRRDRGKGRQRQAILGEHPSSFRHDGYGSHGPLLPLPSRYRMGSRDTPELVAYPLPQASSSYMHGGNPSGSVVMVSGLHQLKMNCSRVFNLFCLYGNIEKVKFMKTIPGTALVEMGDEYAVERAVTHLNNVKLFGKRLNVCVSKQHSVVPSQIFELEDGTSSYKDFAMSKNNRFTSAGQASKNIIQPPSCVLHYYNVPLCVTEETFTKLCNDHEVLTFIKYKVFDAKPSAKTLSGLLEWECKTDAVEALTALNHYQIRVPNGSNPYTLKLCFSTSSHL
Sequence of UniProt O15379 (O15379 whole entry, looked up): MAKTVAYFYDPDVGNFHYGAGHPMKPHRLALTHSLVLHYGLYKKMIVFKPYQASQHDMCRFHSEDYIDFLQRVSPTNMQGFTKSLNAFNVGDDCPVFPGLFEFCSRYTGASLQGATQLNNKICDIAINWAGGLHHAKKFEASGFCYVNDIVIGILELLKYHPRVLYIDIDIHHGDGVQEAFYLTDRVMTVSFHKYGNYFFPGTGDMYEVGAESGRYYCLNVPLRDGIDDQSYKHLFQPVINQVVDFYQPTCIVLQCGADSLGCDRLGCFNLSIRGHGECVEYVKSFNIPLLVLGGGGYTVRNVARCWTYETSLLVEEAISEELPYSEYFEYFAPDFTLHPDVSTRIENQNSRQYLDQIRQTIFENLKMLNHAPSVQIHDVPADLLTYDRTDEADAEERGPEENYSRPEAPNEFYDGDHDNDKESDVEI
Sequence of UniProt Q03013 (Q03013 whole entry, looked up): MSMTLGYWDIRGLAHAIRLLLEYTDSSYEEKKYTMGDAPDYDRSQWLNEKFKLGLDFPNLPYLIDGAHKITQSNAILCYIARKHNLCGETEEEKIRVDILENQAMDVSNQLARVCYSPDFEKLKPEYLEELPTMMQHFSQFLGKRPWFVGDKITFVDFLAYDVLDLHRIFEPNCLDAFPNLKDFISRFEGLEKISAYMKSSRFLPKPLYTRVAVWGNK
Sequence of UniProt Q99729 (Q99729 whole entry, looked up): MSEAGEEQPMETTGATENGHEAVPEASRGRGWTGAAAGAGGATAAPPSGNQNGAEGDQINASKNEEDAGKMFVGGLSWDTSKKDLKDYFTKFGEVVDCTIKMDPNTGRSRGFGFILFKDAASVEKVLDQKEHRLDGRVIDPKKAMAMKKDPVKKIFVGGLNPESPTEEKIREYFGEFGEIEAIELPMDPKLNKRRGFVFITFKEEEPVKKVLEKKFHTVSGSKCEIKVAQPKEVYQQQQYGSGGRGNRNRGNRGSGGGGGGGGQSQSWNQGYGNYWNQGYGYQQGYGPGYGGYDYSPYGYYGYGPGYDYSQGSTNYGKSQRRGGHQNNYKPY
Sequence of UniProt Q8NEC7 (Q8NEC7 whole entry, looked up): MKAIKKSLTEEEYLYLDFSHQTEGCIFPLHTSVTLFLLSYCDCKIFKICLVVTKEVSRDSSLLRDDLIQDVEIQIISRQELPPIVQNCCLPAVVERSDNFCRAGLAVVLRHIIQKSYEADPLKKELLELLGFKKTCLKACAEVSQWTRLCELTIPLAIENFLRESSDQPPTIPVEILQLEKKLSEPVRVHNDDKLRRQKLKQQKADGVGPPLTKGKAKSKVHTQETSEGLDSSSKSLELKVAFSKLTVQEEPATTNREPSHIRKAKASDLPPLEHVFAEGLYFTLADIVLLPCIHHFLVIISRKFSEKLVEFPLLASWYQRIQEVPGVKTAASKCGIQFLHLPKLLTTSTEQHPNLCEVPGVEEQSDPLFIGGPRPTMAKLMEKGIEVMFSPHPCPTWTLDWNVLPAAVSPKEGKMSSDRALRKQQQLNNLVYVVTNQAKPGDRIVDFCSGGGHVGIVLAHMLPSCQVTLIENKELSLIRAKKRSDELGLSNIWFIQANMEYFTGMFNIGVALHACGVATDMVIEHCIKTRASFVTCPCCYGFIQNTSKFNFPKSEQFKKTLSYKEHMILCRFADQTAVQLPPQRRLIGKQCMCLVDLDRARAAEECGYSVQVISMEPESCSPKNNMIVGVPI
Sequence of UniProt O15357 (O15357 whole entry, looked up): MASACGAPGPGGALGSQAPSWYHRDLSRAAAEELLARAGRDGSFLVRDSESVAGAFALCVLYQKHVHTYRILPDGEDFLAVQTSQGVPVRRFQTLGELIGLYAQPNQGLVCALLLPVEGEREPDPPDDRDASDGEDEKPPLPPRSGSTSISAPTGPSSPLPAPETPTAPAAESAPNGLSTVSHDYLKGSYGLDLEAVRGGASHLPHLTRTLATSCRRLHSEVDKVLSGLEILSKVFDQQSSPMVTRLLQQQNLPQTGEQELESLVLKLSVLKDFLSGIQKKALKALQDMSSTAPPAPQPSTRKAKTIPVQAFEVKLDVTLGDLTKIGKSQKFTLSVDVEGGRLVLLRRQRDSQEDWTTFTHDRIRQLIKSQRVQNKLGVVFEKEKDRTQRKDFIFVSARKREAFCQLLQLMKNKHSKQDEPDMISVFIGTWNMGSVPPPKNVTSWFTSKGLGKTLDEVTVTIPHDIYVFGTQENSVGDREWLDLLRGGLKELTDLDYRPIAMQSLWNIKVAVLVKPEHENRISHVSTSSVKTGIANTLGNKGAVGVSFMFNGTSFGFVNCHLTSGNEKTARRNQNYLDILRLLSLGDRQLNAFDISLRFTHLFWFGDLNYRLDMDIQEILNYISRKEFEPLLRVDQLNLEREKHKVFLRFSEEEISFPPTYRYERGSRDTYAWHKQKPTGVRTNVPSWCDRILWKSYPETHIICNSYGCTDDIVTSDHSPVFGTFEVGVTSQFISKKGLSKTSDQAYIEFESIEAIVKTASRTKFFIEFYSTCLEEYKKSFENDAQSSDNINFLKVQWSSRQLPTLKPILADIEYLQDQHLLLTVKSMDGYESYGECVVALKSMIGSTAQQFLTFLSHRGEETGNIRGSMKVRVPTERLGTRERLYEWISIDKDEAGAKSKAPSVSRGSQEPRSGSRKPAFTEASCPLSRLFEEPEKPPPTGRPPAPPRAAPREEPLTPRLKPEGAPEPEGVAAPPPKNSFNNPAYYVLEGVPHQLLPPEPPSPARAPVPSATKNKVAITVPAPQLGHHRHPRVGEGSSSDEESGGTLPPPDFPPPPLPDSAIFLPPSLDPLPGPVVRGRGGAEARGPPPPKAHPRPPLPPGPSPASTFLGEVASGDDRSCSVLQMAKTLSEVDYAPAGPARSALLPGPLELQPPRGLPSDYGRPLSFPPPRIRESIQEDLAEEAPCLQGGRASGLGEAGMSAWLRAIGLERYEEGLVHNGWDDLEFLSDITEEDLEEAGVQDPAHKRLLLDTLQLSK
Sequence of UniProt Q14103 (Q14103 whole entry, looked up): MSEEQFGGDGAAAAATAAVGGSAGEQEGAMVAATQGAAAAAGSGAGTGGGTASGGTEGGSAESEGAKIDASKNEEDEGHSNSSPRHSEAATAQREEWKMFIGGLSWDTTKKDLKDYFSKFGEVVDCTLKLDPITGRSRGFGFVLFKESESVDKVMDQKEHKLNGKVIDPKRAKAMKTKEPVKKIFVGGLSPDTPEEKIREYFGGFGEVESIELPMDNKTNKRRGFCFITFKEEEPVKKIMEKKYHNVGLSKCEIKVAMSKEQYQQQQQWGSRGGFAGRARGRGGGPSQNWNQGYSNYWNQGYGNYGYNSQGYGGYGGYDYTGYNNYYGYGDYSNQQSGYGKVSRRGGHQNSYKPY
Sequence of UniProt P52789 (P52789 whole entry, looked up): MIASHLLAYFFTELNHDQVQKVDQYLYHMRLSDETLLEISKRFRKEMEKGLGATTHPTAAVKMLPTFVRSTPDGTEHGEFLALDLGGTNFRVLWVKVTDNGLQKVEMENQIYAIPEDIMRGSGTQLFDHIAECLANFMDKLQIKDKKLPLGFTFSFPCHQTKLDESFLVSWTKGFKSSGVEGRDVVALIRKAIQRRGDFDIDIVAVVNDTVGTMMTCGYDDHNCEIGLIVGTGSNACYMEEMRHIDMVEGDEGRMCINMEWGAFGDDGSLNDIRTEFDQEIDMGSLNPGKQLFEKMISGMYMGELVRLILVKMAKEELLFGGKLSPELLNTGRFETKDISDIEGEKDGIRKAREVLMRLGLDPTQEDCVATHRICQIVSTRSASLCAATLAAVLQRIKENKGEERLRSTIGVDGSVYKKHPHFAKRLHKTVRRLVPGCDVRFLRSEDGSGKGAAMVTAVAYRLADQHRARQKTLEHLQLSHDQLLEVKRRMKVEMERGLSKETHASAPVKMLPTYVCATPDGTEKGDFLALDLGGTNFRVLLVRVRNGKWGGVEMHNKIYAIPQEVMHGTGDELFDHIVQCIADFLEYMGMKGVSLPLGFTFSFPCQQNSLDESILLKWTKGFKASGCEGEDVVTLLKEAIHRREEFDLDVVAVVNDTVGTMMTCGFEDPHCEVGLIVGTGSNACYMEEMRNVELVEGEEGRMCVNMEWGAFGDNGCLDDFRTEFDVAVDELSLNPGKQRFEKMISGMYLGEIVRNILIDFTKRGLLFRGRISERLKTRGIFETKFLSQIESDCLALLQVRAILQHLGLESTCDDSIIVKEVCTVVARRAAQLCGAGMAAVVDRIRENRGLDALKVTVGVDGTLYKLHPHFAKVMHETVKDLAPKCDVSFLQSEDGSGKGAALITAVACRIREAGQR
Sequence of UniProt Q9H079 (Q9H079 whole entry, looked up): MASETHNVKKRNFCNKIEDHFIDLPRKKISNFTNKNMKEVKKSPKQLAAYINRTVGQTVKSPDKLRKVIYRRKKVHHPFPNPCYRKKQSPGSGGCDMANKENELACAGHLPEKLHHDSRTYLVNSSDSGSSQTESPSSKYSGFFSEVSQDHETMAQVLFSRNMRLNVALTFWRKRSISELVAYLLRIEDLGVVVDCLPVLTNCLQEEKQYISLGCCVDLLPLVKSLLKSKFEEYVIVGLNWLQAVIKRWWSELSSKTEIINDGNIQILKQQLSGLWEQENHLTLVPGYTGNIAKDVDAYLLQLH

log2 fold change, inactive:
IFNGR1 (UniProt P15260) 0.227
GSTCD (UniProt Q8NEC7) 0.039
GSTM4 (UniProt Q03013) -0.163
GNB1 (UniProt P62873) 0.075
HMGN4 (UniProt O00479) 0.049
KATNBL1 (UniProt Q9H079) -0.057
HNRNPAB isoform 3 (UniProt Q99729) -0.012
IRF2BPL (UniProt Q9H1B7) 0.001
HNRNPD isoform 3 (UniProt Q14103) 0.012
HDAC3 (UniProt O15379) -0.079
IGF2BP2 (UniProt Q9Y6M1) -0.051
IRAK4 (UniProt Q9NWZ3) -0.115
HSPB1 (UniProt P04792) -0.001
HK2 (UniProt P52789) 0.065
HAUS4 (UniProt Q9H6D7) 0.03
GNB4 (UniProt Q9HAV0) -0.083
GRK6 isoform 2 (UniProt P43250) -0.024
ILK (UniProt Q13418) 0.01
INPPL1 (UniProt O15357) -0.007
HNRNPLL (UniProt Q8WVV9) -0.031
GTF2I (UniProt P78347) 0.001
GPR108 (UniProt Q9NPR9) 0.044
GMPS (UniProt P49915) -0.006
